Measured values reported in PubChem BioAssay (Tox21).
Records with an inconclusive call do not appear. Where a call stands in place of a potency, no number is given. Unmarked numbers belong to inactive results. Activity calls are given as the source filed them. Calls come from the whole dose curve; as a rule, active = well fitted cell-killing curve with a large enough effect in the repeat runs; inconclusive = weak or mixed curves, or effect the other way; inactive = no such curve, though single readings can be large or run the other way.

Assay: qHTS assay to identify small molecule agonists of the estrogen receptor alpha (ER-alpha) signaling pathway in the presence of an antagonist - cell viability counter screen (AID 1259386);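 note: cells exposed to compounds for 22 h at 37 °C before the viability read; nearly all actives have a fitted effect of over 30% in size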
Details: VM7Luc4E2 viability, CellTiter-Fluor fluorescence, 22 h; series mostly up to 92.4 µM
Text: National Center for Advancing Translational Sciences [NCATS]
NIH Chemical Genomics Center [NCGC]
U.S. Environmental Protection Agency [EPA]
National Institutes of Environmental Health Sciences [NIEHS]
National Toxicology Program [NTP]
U.S. Food and Drug Administration [FDA]
Estrogen receptor (ER), a member of nuclear hormone receptor plays an important role in development, metabolic homeostasis and reproduction. Two subtypes of ER, ER-alpha and ER-beta, have similar expression patterns with some uniqueness in both types. Endocrine disrupting chemicals (EDCs) and their interactions with steroid hormone receptors like ER causes disruption of normal endocrine function. Therefore, it is important to understand the effect of environmental chemicals in ER signaling pathway. For identifying ER agonists, VM7Luc4E2 cell line has been used in the current assay.
VM7Luc4E2 cell line (provided by Denison MS, University of California) endogenously expresses full-length ER-alpha and is stably transfected with a plasmid containing four estrogen responsive elements (ERE) upstream of a luciferase reporter gene. This current screening for measuring luciferase reporter gene activity using VM7Luc4E2 cells against Tox21 10K library collection is a confirmation study on agonist mode screening in presence of ER-antagonist (ICI-182,780) at 10.0nM final concentration. The cytotoxicity of the compounds was tested in parallel by measuring the cell viability using CellTiter-Fluor assay system (Promega, Madison, WI) in the same wells.
Tox21 Assay Protocol Summary:
VM7Luc4E2 cells were cultured in phenol red free assay medium containing 10% charcoal stripped FBS for 5 days prior to the assay. The cells were dispensed at 4,000 cells in 4uL of assay medium per well into white wall/solid-bottom 1536-well plates (Corning Life Sciences, Corning, NY) using a Multidrop Combi (Thermo Fisher Scientific Inc., Waltham, MA) dispenser. After the assay plates were incubated at 37C and 5% CO2 for 24hr, 1uL of 10.0nM (final concentration) ICI-182,780 or assay buffer was added using two separate tips of Flying Reagent Dispenser (FRD, Aurora Discovery, San Diego, CA). Then 23nL of compounds dissolved in DMSO at 15 concentrations and positive controls or DMSO only was transferred to the assay plates by a Pintool station (Wako, San Diego, CA). The assay plates were incubated at 37C and 5% CO2 for 22hr. After 21hr incubation at 37C, 1uL/well CellTiter-Fluor reagent (Promega Corporation, Madison, WI) was added to each well using FRD and after 1hr incubation at 37C and 5% CO2, the fluorescence signal was measured on ViewLux plate reader (PerkinElmer, Shelton, CT).
For `Cc1ccc(C(=O)c2ccc(CC(=O)O)n2C)cc1`, the Potency was “inactive”. With `CC(COc1ccccc1)NN` (stereo not given) the Potency was “inactive”. In the case of `Nc1ccncc1N`, the Potency is reported as “inactive”. With `CC(C(=O)O)c1cccc(Oc2ccccc2)c1` (stereo not given) the Potency was “inactive”. In the case of `NC(N)=NCCN1CCCCCCC1`, the activity change, negative = cytotoxicity is reported as 3.85% [at 0.349 µM]. With `CN(C)[C@@H]1C(=O)C(C(=O)NCN2CCCC2)=C(O)[C@@]2(O)C(=O)C3=C(O)c4c(O)cccc4[C@@](C)(O)C3C[C@@H]12` (stereo not given in full) the Potency was “inactive”. With `CC(=O)c1cnccn1` the Potency was “inactive”. For `CCCCCCCCN1CCCC1=O`, the Potency was “inactive”. With `O=[N+]([O-])c1cncn1CCN1CCOCC1` the Potency was “inactive”. `CN1CCN(c2cc3c(nn2)Oc2ccccc2N3C)CC1` gave an activity change, negative = cytotoxicity of -4.4% [at 19 µM]. With `C[N+](C)(C)CCCCCCCCCC[N+](C)(C)C` the Potency was “inactive”. For `CCN[C@H]1C[C@H](C)S(=O)(=O)c2sc(S(N)(=O)=O)cc21`, the Potency was “inactive”. In the case of `C[N+]1(CC2COC(c3ccccc3)(c3ccccc3)O2)CCCCC1` (stereo not given), the activity change, negative = cytotoxicity is reported as 7.11% [at 19 µM]. In the case of `Clc1cc(Cl)cc(Cl)c1`, the Potency is reported as “inactive”. For `Cc1ccnc(NS(=O)(=O)c2ccc(N)cc2)n1`, the Potency was “inactive”. In the case of `CC(=O)C1CCCCC1=O` (stereo not given), the Potency is reported as “inactive”. In the case of `CCCCOCCOC(=O)CCCCCCCCC(=O)OCCOCCCC`, the Potency is reported as “inactive”. With `Cc1c(N)c(=O)n(-c2ccccc2)n1C` the Potency was “inactive”. In the case of `CC[C@H]1OC(=O)[C@H](C)[C@@H](O[C@H]2C[C@@](C)(OC)[C@@H](O)[C@H](C)O2)[C@H](C)[C@@H](O[C@@H]2O[C@H](C)C[C@H](N(C)C)[C@H]2O)[C@](C)(OC)C[C@@H](C)C(=O)[C@H](C)[C@@H](O)[C@]1(C)O`, the Potency is reported as “inactive”. For `FB(F)F`, the Potency was “inactive”. For `CO[C@@]1(NC(=O)CSC[C@@H](N)C(=O)O)C(=O)N2C(C(=O)O)=C(CSc3nnnn3C)CS[C@@H]21`, the Potency was “inactive”. In the case of `NC(=O)N[C@@H](CCC(=O)O)C(=O)O`, the Potency is reported as “inactive”. For `CC(C#N)(CCC(=O)O)N=NC(C)(C#N)CCC(=O)O` (stereo not given), the Potency was “inactive”. With `CNCCO` the Potency was “inactive”. With `NC(=O)NC1N=C([O][Al])NC1=O` (stereo not given) the Potency was “inactive”. With `C=C(C)C(=O)OCCOCCOCCOCCOC(=O)C(=C)C` the Potency was “inactive”. For `CC(C)CCCO`, the Potency was “inactive”. With `CCN(C=O)CC` the Potency was “inactive”. For `CC(=O)Oc1cccc(C)c1`, the Potency was “inactive”. With `CC(C)(C)C(=O)c1ccccc1` the Potency was “inactive”. With `CC1=NN(c2cccc(S(=O)(=O)O)c2)C(=O)C1` the Potency was “inactive”. For `C1CCC2=NCCCN2CC1`, the Potency was “inactive”. With `CCCCOCCOC(=O)COc1cc(Cl)c(Cl)cc1Cl` the Potency was “inactive”. For `COC(=O)C1=C(C)NC(C)=C(C(=O)OC(C)C)C1c1cccc2nonc12` (stereo not given), the Potency was “inactive”. In the case of `COc1cc(C(=O)NCc2ccc(OCCN(C)C)cc2)cc(OC)c1OC`, the Potency is reported as “inactive”. For `CCOC(=O)COC(=O)c1ccccc1C(=O)OCC`, the Potency was “inactive”. With `O=C(O)CCCC[P+](c1ccccc1)(c1ccccc1)c1ccccc1` the Potency was “inactive”. In the case of `CN(C)CCCCCCN(C)C`, the Potency is reported as “inactive”. With `CCOC(=O)c1cnc2c(cnn2CC)c1NN=C(C)C` the Potency was “inactive”. In the case of `CCCCCCC1CCC(=O)O1` (stereo not given), the Potency is reported as “inactive”.
